Data on 40 molecules can be found in PubChem BioAssay.

Each structure is given as a SMILES string. Calls of active or inactive are those of the source. No rule for the calls is given here.

The target in this assay is Pantothenate synthetase (Mycobacterium tuberculosis (strain ATCC 25618 / H37Rv)) (UniProt P9WIL5). Nature of the assay: Recombinant Mtb pantothenate synthetase (PanC) inhibitors, coupled enzyme, confirmatory (AID 375).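 Also: 0% = full reaction with vehicle and 100% = no enzyme background.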 The conditions noted are these: coupled enzyme assay; at 10 µM, hits give high values.
Chain of Pantothenate synthetase (Mycobacterium tuberculosis (strain ATCC 25618 / H37Rv)) (P9WIL5 whole entry, looked up): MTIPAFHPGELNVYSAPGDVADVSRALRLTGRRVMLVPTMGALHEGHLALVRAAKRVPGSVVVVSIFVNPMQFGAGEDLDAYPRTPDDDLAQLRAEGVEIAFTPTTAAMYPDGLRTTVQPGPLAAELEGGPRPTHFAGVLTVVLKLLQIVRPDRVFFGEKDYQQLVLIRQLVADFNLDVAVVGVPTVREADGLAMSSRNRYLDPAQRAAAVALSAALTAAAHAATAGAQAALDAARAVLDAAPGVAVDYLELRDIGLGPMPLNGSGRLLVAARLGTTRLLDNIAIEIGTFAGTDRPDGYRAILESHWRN
As to `COC(=O)c1cc(Br)c(=O)n(Cc2cccnc2)c1`, the inhibition was 9% (inactive).
Regarding `Cc1csc(NC(=O)c2sc3nc(-c4cccs4)ccc3c2N)n1`, the inhibition is 5% (inactive).
Consider `Cc1ccc(Nc2nc(CSc3nnc(-c4cccs4)o3)cs2)cc1`, for which the inhibition was 0% (inactive).
Regarding `COc1ccc2cc(C#N)c(NC(C)C)nc2c1`, the inhibition is 0% (inactive).
For the molecule `CCOc1ccccc1N(C(=O)c1ccco1)C(C(=O)NC1CCCC1)c1cccnc1` (stereo not given), the inhibition is 0% (inactive).
With `COc1ccccc1C(=O)N1CCNC(=O)C1CC(=O)Nc1ccc(Cl)cc1` (stereo not given), the inhibition is 0% (inactive).
Consider `Cc1cc(-c2ccccc2)nc(SCc2ccc(C(=O)O)o2)n1`, for which the inhibition is 0% (inactive).
Take `CCOC(=O)[C@H](CCc1ccccc1)N[C@@H](C)C(=O)N1CCC[C@H]1C(=O)O`: the inhibition is 0% (inactive).
On to `CCn1c(SCC(=O)N2c3ccccc3CCc3ccccc32)nc2c1c(=O)n(C)c(=O)n2C`, for which the inhibition is 1% (inactive).
With `CCCOc1ccccc1NC(=O)c1ccc(N)cc1`, the inhibition was 3% (inactive).
Regarding `O=C(NCC(=O)N(c1cccnc1)C(C(=O)NC1CCCCC1)c1cccnc1)c1ccco1` (stereo not given), the inhibition is 0% (inactive).
For `O=C(COC(=O)C12CC3CC(CC(C3)C1)C2)NCc1ccco1`, the inhibition was 0% (inactive).
With `COc1ccc(NC(=O)CCS(=O)(=O)c2ccc(OC)cc2)cc1` the figure was 0% (inactive); with `CCOc1ccc2ccccc2c1/C=N/n1cncn1`, 0% (inactive).
On to `CCn1c(=S)sc2nc(C)sc21`, for which the inhibition is 1% (inactive).
Regarding `COC(=O)[C@H](CCSC)NC(=O)Nc1cc(C)ccc1C`, the inhibition is 0% (inactive).
As for `COc1ccc(S(=O)(=O)Cc2ccc(C(=O)N3CCN(c4ccccc4)CC3)o2)cc1`, the inhibition was 0% (inactive).
Turning to `O=C(c1cccc2c1C(=O)N(Cc1cccnc1)C2)N1CCN(c2ccccc2)CC1`, the inhibition was 8% (inactive).
With `CC(=O)OC[C@H]1O[C@@H](n2ncc(=O)[nH]c2=O)[C@H](OC(C)=O)[C@@H]1OC(C)=O`, the inhibition is 0% (inactive).
With `C=CCOC(=O)CC(NC(=O)c1ccccc1)c1ccccc1` (stereo not given) the figure was 0% (inactive).
Turning to `Cc1noc(/C=C/N(C)C)c1S(=O)(=O)N1CCCC(C(=O)N2CCc3ccccc32)C1` (stereo not given), the inhibition was 10% (inactive).
For `CN(C)c1ccc(NC(=O)Nc2cccc(Cl)c2)cc1`, the inhibition was 0% (inactive).
With `O=C(c1ccc(-c2ccccc2)cc1)N1CCN(c2ncccn2)CC1` the figure was 8% (inactive).
With `CS(=O)(=O)N1CCCC(C(=O)N2CCOCC2)C1` (stereo not given) the figure was 6% (inactive); with `CCN(CC)CCOC(=O)c1ccc(NC(=O)COc2cc(=O)n(CC)c3ccccc23)cc1`, 2% (inactive); with `O=C(c1ccc2nc(N3CCOCC3)sc2c1)N1CCCC1`, 13% (inactive).
For the molecule `CN(C(=O)c1ccccn1)c1nnc(-c2ccncc2)s1`, the inhibition was 0% (inactive).
Turning to `O=C(CCCCCn1c(=S)[nH]c2cc3c(cc2c1=O)OCO3)N1CCN(Cc2ccccc2)CC1`, the inhibition was 1% (inactive).
For the molecule `COc1ccc(-c2cc(O)cc(O)c2)cc1`, the inhibition was 0% (inactive).
With `COc1ccc(-n2c(SCC(=O)N3CCCCC3C)nnc2-c2cccnc2)cc1` (stereo not given) the figure was 0% (inactive); with `COc1ccc(-c2cc(C(F)(F)F)nc(SCCC(=O)N3CCOCC3)n2)cc1`, 1% (inactive).
Consider `COc1ccc(-c2nnc(SCC(=O)c3cc(C)n(Cc4cccs4)c3C)o2)cc1`, for which the inhibition is 0% (inactive).
As for `O=C(CCCCCn1c(SCc2ccncc2)nc2ccccc2c1=O)NCc1ccco1`, the inhibition was 0% (inactive).
On to `c1ccc(CSc2nnc(-c3cccs3)n2Cc2ccco2)cc1`, for which the inhibition was 0% (inactive).
On to `COc1ccc(CCn2c(C)cc(C(=O)CSc3nnnn3C)c2C)cc1`, for which the inhibition is 0% (inactive).
Consider `CC(=O)C1=C(C)NC(SCSc2ccccc2)=C(C#N)C1c1cccnc1` (stereo not given), for which the inhibition is 4% (inactive).
Consider `NC(=O)C1CCN(CC(=O)N2c3ccccc3CCc3ccccc32)CC1`, for which the inhibition is 0% (inactive).
With `N#C/C(C(=O)c1ccccc1)=C1/CCCN1` the figure was 3% (inactive).
For the molecule `COc1ccc(C(=O)OCC(=O)NCc2ccco2)cc1OC`, the inhibition is 0% (inactive).
As for `Fc1cccc(NCc2cn3ccccc3n2)c1`, the inhibition is 0% (inactive).
